CYP2C19 act = activators of human cytochrome P450 2C19. P33261. recombinant CYP2C19, luciferin-H EGE luminescence; hits give high values; 0 = fully inhibited enzyme, 1 = untreated enzyme. activation factor at 5 µM. 96,000 tested, under 10 active. AID 1025;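 active = activation factor of at least 2 at 5 µM in the primary screen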
CYP2C9 activ = activators of human CYP2C9; P11712; recombinant CYP2C9, luciferin-H conversion, luminescence; hits give high values; factor 1 = untreated enzyme, 0 = blocked; activation factor at 5 µM; actives 1.4% (n = 96,000);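 active = activation factor of 2 or more for CYP2C9 at a 5 µM dose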
Target sequence (P11712 whole entry, looked up): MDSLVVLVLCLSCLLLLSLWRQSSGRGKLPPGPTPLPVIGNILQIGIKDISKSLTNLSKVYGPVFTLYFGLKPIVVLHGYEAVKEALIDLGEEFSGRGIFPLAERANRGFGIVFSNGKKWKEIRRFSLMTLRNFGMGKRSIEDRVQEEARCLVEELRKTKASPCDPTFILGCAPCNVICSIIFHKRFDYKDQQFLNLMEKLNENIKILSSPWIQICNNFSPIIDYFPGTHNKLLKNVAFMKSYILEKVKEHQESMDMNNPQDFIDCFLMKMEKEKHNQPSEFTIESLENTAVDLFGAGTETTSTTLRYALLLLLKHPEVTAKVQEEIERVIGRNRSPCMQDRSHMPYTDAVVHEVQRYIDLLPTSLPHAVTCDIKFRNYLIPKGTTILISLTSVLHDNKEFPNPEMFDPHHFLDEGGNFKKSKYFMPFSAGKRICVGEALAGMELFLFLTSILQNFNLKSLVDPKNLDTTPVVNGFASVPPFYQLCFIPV
CYP2C19 inh = human CYP2C19 inhibition. P33261. CYP2C19 Supersomes, luciferin-H EGE luminescence, 30 min. inhibition, % at 5 µM. actives 21% (n = 96,000);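 active = CYP2C19 inhibition above a set limit at 5 µM in the primary screen, cut at about 50% in these data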
PLAP activator = activators of human placental alkaline phosphatase | P05187 | purified PLAP enzyme, luminescent substrate read-out; hits give high values | activation fold at 20 µM | actives 1.2% (n = 96,000) | AID 696; in the data active = activation fold above about 2
CYP2C9 inhib = blocks human cytochrome P450 2C9. inhibition, % at 5 µM. P11712. AID 777. actives 20% (n = 96,000). CYP2C9 Supersomes, luciferin-H conversion, luminescence;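 active = blocking of liver enzyme CYP2C9 beyond about 50% at 5 µM, limit read from the data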
Numbers stand for hits. Sampled rows, rich in hits. Any-hit rate of the full collection: about 31%.

Cc1ccc(CN2CCN(CC(=O)NC(C)CCc3ccccc3)C2=O)cc1 (stereo unspecified) was read as CYP2C19 act inactive, CYP2C9 activ inactive, CYP2C19 inh 58.2, PLAP activator inactive and CYP2C9 inhib 66.6.
For O=C(NC1CCCCC1)C(c1ccccc1)N1CCC2(CC1)OCCO2 (stereo unspecified) the results were CYP2C19 act inactive, CYP2C9 activ inactive, CYP2C19 inh inactive, PLAP activator inactive and CYP2C9 inhib inactive.
COc1cc(SC)ccc1C(=O)OC1CCOC1=O (stereo unspecified) was read as CYP2C19 act inactive, CYP2C9 activ inactive, CYP2C19 inh inactive, PLAP activator inactive and CYP2C9 inhib inactive.
Screening NC(=O)c1ccsc1NC(=O)COc1ccccc1 returned CYP2C19 act inactive, CYP2C9 activ inactive, CYP2C19 inh inactive, PLAP activator inactive and CYP2C9 inhib 65.
For CC(C)(C)c1ccc(C2C3=C(CCCC3=O)NC3=C2C(=O)c2ccccc23)cc1 (stereo unspecified) the results were CYP2C19 act inactive, CYP2C9 activ inactive, CYP2C19 inh inactive, PLAP activator inactive and CYP2C9 inhib inactive.
O=C(Nc1ccccc1)N1CCCC1 was read as CYP2C19 act inactive, CYP2C9 activ inactive, CYP2C19 inh inactive, PLAP activator inactive and CYP2C9 inhib inactive.
CC(C)CNC(=O)c1cc(-c2ccc(Cl)c(Cl)c2)on1 was read as CYP2C19 act inactive, CYP2C9 activ inactive, CYP2C19 inh inactive, PLAP activator inactive and CYP2C9 inhib inactive.
`COc1cccc(-c2n[nH]c(=S)n2Cc2ccco2)c1OC` gave CYP2C19 act inactive, CYP2C9 activ inactive, CYP2C19 inh inactive, PLAP activator inactive and CYP2C9 inhib inactive.
`CN(C)c1cccc2c(S(=O)(=O)N3CCOCC3)cccc12` gave CYP2C19 act inactive, CYP2C9 activ inactive, CYP2C19 inh inactive, PLAP activator inactive and CYP2C9 inhib inactive.
Screening O=C(Cc1nc2ccccc2s1)c1ccc(O)cc1O returned CYP2C19 act inactive, CYP2C9 activ inactive, CYP2C19 inh inactive, PLAP activator inactive and CYP2C9 inhib inactive.
`O=C(c1cccc(S(=O)(=O)N2CCCC2)c1)N1CCN(c2ccccc2F)CC1` gave CYP2C19 act inactive, CYP2C9 activ inactive, CYP2C19 inh 93, PLAP activator inactive and CYP2C9 inhib 80.
O=[N+]([O-])c1cccc(/C=N/Nc2nccnc2Cl)c1 was read as CYP2C19 act inactive, CYP2C9 activ inactive, CYP2C19 inh 60, PLAP activator inactive and CYP2C9 inhib inactive.
Screening Cc1ccc(S(=O)(=O)Nn2c(C)ccc2C)cc1 returned CYP2C19 act inactive, CYP2C9 activ inactive, CYP2C19 inh 64, PLAP activator inactive and CYP2C9 inhib inactive.
`CCOC(=O)C(C)Oc1ccc(=O)n(-c2ccccc2)n1` (stereo unspecified) gave CYP2C19 act inactive, CYP2C9 activ inactive, CYP2C19 inh inactive, PLAP activator inactive and CYP2C9 inhib inactive.
`CCOC(=O)N1CCN(C(=O)c2ccc3c(c2)N(CC)CCS3)CC1` gave CYP2C19 act inactive, CYP2C9 activ inactive, CYP2C19 inh inactive, PLAP activator inactive and CYP2C9 inhib 78.
For COc1ccc(S(=O)(=O)CCC(=O)NCCc2cccc(C)c2)cc1 the results were CYP2C19 act inactive, CYP2C9 activ inactive, CYP2C19 inh inactive, PLAP activator inactive and CYP2C9 inhib inactive.
`COc1ccc(CC(=O)Nc2ccc(OC)c(NC(=O)c3ccco3)c2)cc1` gave CYP2C19 act inactive, CYP2C9 activ inactive, CYP2C19 inh inactive, PLAP activator inactive and CYP2C9 inhib inactive.
COc1cccc(-c2cc(N)nn2C(=O)Nc2ccc(Cl)cc2)c1 was read as CYP2C19 act inactive, CYP2C9 activ inactive, CYP2C19 inh inactive, PLAP activator inactive and CYP2C9 inhib inactive.
For CCOc1cc(C(=O)N2CCN(c3ccccc3)CC2)cc(OCC)c1OCC the results were CYP2C19 act inactive, CYP2C9 activ inactive, CYP2C19 inh inactive, PLAP activator inactive and CYP2C9 inhib inactive.
Screening COc1ccccc1CNC(=O)CC(C)C returned CYP2C19 act inactive, CYP2C9 activ inactive, CYP2C19 inh inactive, PLAP activator inactive and CYP2C9 inhib inactive.
For CC(C)CNC(=O)COc1ncnc2ccccc12 the results were CYP2C19 act inactive, CYP2C9 activ inactive, CYP2C19 inh inactive, PLAP activator inactive and CYP2C9 inhib inactive.
For NC(=O)C1CCN(C(=O)CSc2nc3ccccc3s2)CC1 the results were CYP2C19 act inactive, CYP2C9 activ inactive, CYP2C19 inh inactive, PLAP activator inactive and CYP2C9 inhib inactive.
For CC(=O)N1CCN(c2cc(N3CCc4ccccc4C3)c(F)cc2[N+](=O)[O-])CC1 the results were CYP2C19 act inactive, CYP2C9 activ inactive, CYP2C19 inh inactive, PLAP activator inactive and CYP2C9 inhib 54.
Cc1snc(S(=O)(=O)Cc2c(Cl)cccc2Cl)c1C#N was read as CYP2C19 act inactive, CYP2C9 activ inactive, CYP2C19 inh 67, PLAP activator inactive and CYP2C9 inhib inactive.
Screening CCN1CCN(c2nc(-c3cccnc3)nc3ccccc23)CC1 returned CYP2C19 act inactive, CYP2C9 activ inactive, CYP2C19 inh inactive, PLAP activator inactive and CYP2C9 inhib inactive.
For O=C(Nc1ccc(NC(=O)C2CC2)nc1)c1cccnc1 the results were CYP2C19 act inactive, CYP2C9 activ inactive, CYP2C19 inh inactive, PLAP activator inactive and CYP2C9 inhib inactive.
For CCn1c(SCC(=O)NCc2ccco2)nnc1-c1cccs1 the results were CYP2C19 act inactive, CYP2C9 activ inactive, CYP2C19 inh inactive, PLAP activator inactive and CYP2C9 inhib inactive.
Screening COc1cc(-c2nn3c(Cc4ccccc4)nnc3s2)cc(OC)c1OC returned CYP2C19 act inactive, CYP2C9 activ inactive, CYP2C19 inh 53, PLAP activator inactive and CYP2C9 inhib 70.
Cc1ccc(S(=O)(=O)N(C)c2ccc(N)cc2)cc1 was read as CYP2C19 act inactive, CYP2C9 activ 2.2, CYP2C19 inh 94, PLAP activator inactive and CYP2C9 inhib inactive.
`O=C(Cn1c(-c2cscn2)nc2ccccc21)Nc1cc(F)ccc1F` gave CYP2C19 act inactive, CYP2C9 activ inactive, CYP2C19 inh 63.6, PLAP activator inactive and CYP2C9 inhib inactive.
Screening CCCCn1c(SCC(=O)Nc2nnc(C)s2)nc2c1c(=O)n(C)c(=O)n2C returned CYP2C19 act inactive, CYP2C9 activ inactive, CYP2C19 inh inactive, PLAP activator inactive and CYP2C9 inhib inactive.
CCOc1ccc(NC(=O)Cn2nc(-c3ccccc3Cl)n(CC)c2=S)cc1 was read as CYP2C19 act inactive, CYP2C9 activ inactive, CYP2C19 inh 62, PLAP activator inactive and CYP2C9 inhib 68.
Screening CC1=C(C(=O)Nc2ccccc2)C(c2ccco2)C(C#N)=C(SCC(=O)Nc2cccc(C)c2C)N1 (stereo unspecified) returned CYP2C19 act inactive, CYP2C9 activ inactive, CYP2C19 inh 72, PLAP activator inactive and CYP2C9 inhib 72.
CCC(C)NC(=O)CSc1ccc(NC(C)=O)cc1 (stereo unspecified) was read as CYP2C19 act inactive, CYP2C9 activ inactive, CYP2C19 inh inactive, PLAP activator inactive and CYP2C9 inhib inactive.
COc1ccc(C(=O)Nc2ccccc2-c2nnn(CC(=O)NCc3ccco3)n2)cc1 was read as CYP2C19 act inactive, CYP2C9 activ inactive, CYP2C19 inh inactive, PLAP activator inactive and CYP2C9 inhib 75.
